From PubChem
Shown are actives, neighbours in structure and some others; about 7.1% of the full set was active somewhere.
MCF10A rereplic = induces DNA re-replication in MCF 10a normal breast cells. Potency, µM (top dose mostly 46.1 µM), for inactives: at the top dose activity, positive = re-replication, most hits filed as activators. MCF 10A DNA re-replication, Hoechst nuclear intensity, 48 h. 350,000 tested, 2.9% active. AID 624296; note: % of control where 0% means no effect; nearly all actives have a fitted effect of over 50% in size
ELG1 genotoxic = genotoxicity induction in ELG1-luciferase HEK293T cells; HEK293T ELG1-luciferase reporter, luminescence, 16 h; Potency, µM (titrated, usually from 46 µM), inactives show top-dose activity change, positive = activation, usual class: activators; 330,000 tested, 1.3% active; AID 504466; note: % of control where 0% means no effect; nearly all actives have a fitted effect of over 60% in size
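16 hr compound incubation (37 °C, 5% CO2) of HEK293T cells carrying luciferase-tagged ELG1; luciferase then measured by ONE-Glo luminescence after 30 min at RT.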
A-T KAP1 phos = candidate therapy for ataxia-telangiectasia; Potency, µM (top dose mostly 57.5 µM), for inactives: at the top dose activation, hits mostly activators; F2112 A-T fibroblasts, KAP-1 phosphorylation AlphaLISA; neocarzinostatin DNA damage 30 min before lysis; 320,000 tested, 0.19% active; AID 485349; note: % of control where 0% means no effect; nearly all actives have a fitted effect of over 45% in size
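ATM-like activity read as KAP-1 phosphorylation via AlphaLISA donor/acceptor antibody pairs after lysis and 6 hr at 25C. Cells were ATM-null patient fibroblasts (F2112, hTERT), dosed 60 min, then exposed to the DSB inducer NCS for 30 min.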
SW480 rereplic = induces DNA re-replication in SW480 colon adenocarcinoma cells | SW480 DNA re-replication, Hoechst DNA content imaging, 48 h | Potency, µM (highest dose often 46.1 µM), inactives show at the top dose re-replication activation, most hits filed as activators | 340,000 tested, 1.8% active; note: % of control where 0% means no effect; nearly all actives have a fitted effect of over 55% in size
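First, 250 cells per well were seeded. Next, compound or vehicle (23 nL) was pinned in, plates sat 48 hr at 37 C. Finally Hoechst was added for 40 min before fluorescence scanning.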
ELG1 repair inh = blocks ELG1-dependent DNA repair in HEK293T cells. HEK293T ELG1-luciferase reporter, luminescence, 16 h; DNA damage induced by 5-fluorouridine. AID 504467. 330,000 tested, 2.3% active. Potency, µM (series often up to 46.1 µM), inactives show top-dose activity change, negative = inhibition, usual class: inhibitors; note: % is set by controls: 0 for no effect and ±100 for the full control effect; nearly all actives have a fitted effect of over 55% in size
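Step one: seed 2,000 cells per well. Step two: pin-transfer compound or DMSO alongside 5-fluorouridine. Step three: incubate 16 hr, 37 °C, 5% CO2. Step four: add ONE-Glo, wait 30 min, read luminescence.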
p53 reactivation = restores transcriptional activity of mutant p53. Potency, µM (series often up to 92.2 µM), without a hit: at the top dose activity change, positive = activation, most hits filed as activators. AID 504706. 320,000 tested, 0.063% active. H1299 p53-A138V BP100-luciferase reporter, luminescence, 24 h; note: % of control where 0% means no effect; nearly all actives have a fitted effect of over 45% in size
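p53-null H1299 cells stably carrying temperature-sensitive p53-A138V and a BP100-luciferase reporter were pinned with compounds (4-point, 1:5 series) and held 24 hrs at 37 deg C. Luminescence was read 10 min after detection reagent.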
Starred values were filed as active, the others as inactive; ? = inconclusive; · = no result shown; [ ] = remark or other dose. Calls come from the whole dose curve; as a rule, active = well fitted curve in the direction sought with a large enough effect; inconclusive = small, poorly fitted or top-dose-only effect, or another doubt; inactive = no such curve, though single readings can be large; an effect the other way counts as inactive or inconclusive. Potency is the fitted concentration of half-maximal effect.

SMILES	MCF10A rereplic	ELG1 genotoxic	A-T KAP1 phos	SW480 rereplic	ELG1 repair inh	p53 reactivation
CSc1nc(N(C)NC(=O)c2ccc(F)cc2)c2ccccc2n1	1.8µM*	12%	-7%	2.3µM*	?	-2%
Nc1nc(Cl)cc(N2CCC(c3cc(-c4ccc(Cl)cc4)n[nH]3)CC2)n1	26µM*	-8%	0%	16µM*	?	-4%
Nc1nc(Cl)cc(NCCc2ccc(O)cc2)n1	1%	5%	-4%	-13%	-3%	-1%
CC(C)CNC(=O)C(=O)Nc1cc2c3c(c1)C(C)C(=O)N3CCC2 (configuration not stated)	3%	?	15%	-5%	?	6%
CCOC(=O)c1cnc2ccc(C)cc2c1N(C)Cc1ccccc1	?	-8%	22µM*	18%	?	-4%
CCOP(=O)(Nc1cccc2oc(=O)c3ccccc3c12)OCC	-3%	·	·	0%	·	·
Cc1cc(C)nc(N2CCCC(C(=O)Nc3ccc4nc(C)c(C)nc4c3)C2)n1 (configuration not stated)	6%	-6%	10%	13%	12µM*	-9%
COc1ccccc1[C@@H]1C(c2cccc(Cl)c2)=NN(c2ccc(Br)cc2)[C@H]1C(=O)N1CCOC1=O	?	0%	9%	3.3µM*	0%	4%
CNC(=O)c1ccc(-c2sc3nc(N4CCOCC4)c4c(c3c2N)CC(C)(C)OC4)o1	2.9µM*	4%	4.5µM*	?	?	4%
CC(C)CC(=O)N(c1nnc(-c2cccnc2)s1)C1CCCC1	-10%	-1%	9%	22%	7%	·
Cc1csc(NC(=S)NC(=O)c2ccccc2)n1	-7%	21µM*	4%	-6%	?	?
NC(=O)c1ccccc1OCC(=O)Nc1ccc(Cl)c(Cl)c1	-3%	1.2µM*	13%	-6%	?	16%
COc1ccc(N=C/C=C2\C=C(c3ccccc3)OC(C)(C)O2)cc1	?	-7%	-4%	?	?	13%
COc1cc(/C=N/Nc2nc(Nc3ccc(C)cc3)nc(-n3nc(C)cc3C)n2)cc(OC)c1OC	?	-27%	2%	13µM*	?	0%
CN(Cc1ccccc1)C(=O)c1cccc(NC(=O)Cc2ccc(NC(=O)C3CCN(C(=O)C4CC4)CC3)cc2)c1	-77%	·	·	12%[9.22 µM]	·	·
CN1CCC(N(C)C(=O)c2ccc(Cl)c(S(=O)(=O)N3CCOCC3)c2)CC1	3%	3%	2%	-2%	-4%	2%
O=C(c1ccco1)N1CCN(C(=S)Nc2ccccc2C(F)(F)F)CC1	24%	-12%	4%	-5%	21µM*	13%
CCN1CCN(CCCNC(=O)c2ccc(/C=C3/Oc4ccccc4N(Cc4cccc(C)c4)C3=O)cc2)CC1	1.8µM*	?	-2%	2.6µM*	-17%	1%
S=C(Nc1ccc(Oc2ccccc2)cc1)NC1CCCCC1	?	?	-5%	5%	-11%	18%
Cc1oc(-c2cc(F)ccc2F)nc1CN1CCN(c2ncnc3ccccc23)CC1	13%	-8%	5%	-1%	?	7%
CCC(C)NC(=O)c1cn(CC)c2cc(N3CCN(C(=O)c4ccco4)CC3)c(F)cc2c1=O (configuration not stated)	7%	-12%	-5%	-17%	21µM*	-6%
COC(=O)c1scc(C)c1NC(=O)c1ccc(Cl)cc1	-7%	-1%	-6%	-1%	0%	5%
COc1ccc(N/C(N)=N/c2nc(CSc3nnc(C)s3)cc(=O)[nH]2)cc1	?	11%	3%[11.5 µM]	3.3µM*	-1%	1%
COc1cccc(NC(=O)C(NCCc2ccc(S(N)(=O)=O)cc2)c2ccccc2)c1 (configuration not stated)	0%	-4%	1%	-7%	1%	-5%
CCOC(=O)CNc1c(-c2ccccc2)nc2ccc(Cl)cn12	0%	9%	2%	3%	?	11%
SMILES	MCF10A rereplic	ELG1 genotoxic	A-T KAP1 phos	SW480 rereplic	ELG1 repair inh	p53 reactivation
COC(=O)Nc1nc2ccc(SC(C)C)cc2[nH]1	1.6µM*	5.8µM*	5%	0.82µM*	?	24%
COc1ccc2c(c1)c1ncn(Cc3ccc(F)cc3)c(=O)c1n2C	-5%	-6%	-9%	-8%[9.22 µM]	-10%	-3%
Cc1nc(NC(=O)COC(=O)c2ccc(CO)cc2)c(Cl)cc1Cl	-1%	-1%	6%	-4%	14%	-2%
COc1ccc(C(=O)Oc2cccc(Nc3ncnc4ccccc34)c2)cc1OC	?	-9%	-11%	-7%	16µM*	6%
COCC(=O)N(C)c1nnc(-c2ccccn2)s1	7%	21µM*	·	2%	?	?
CCN(c1ccccc1)S(=O)(=O)c1ccc(NC(=S)NC(=O)c2cccs2)cc1	21%	-14%	17%	-5%[9.22 µM]	13µM*	11%
CCOc1ccc(NC(=O)C2CCC(CNc3c(N4CCCCC4)c(=O)c3=O)CC2)cc1 (configuration not stated)	10%	1%	-5%	-4%	?	-11%
CCCCN(CC)CCNC(=O)c1cc2c(-c3ccc(Cl)cc3)nn(C)c2s1	18µM*	7%	6%	?	?	-6%
Cc1ccccc1NC(=O)c1[nH]cnc1C(=O)NN	2%	0%	-14%	0%	-1%	0%
CC1(C)CCc2cc(-c3ccnc(=S)[nH]3)ccc2O1	0%	1.5µM*	-2%	0%	?	9%
CC(C)C[C@H](NC(=O)OC(C)(C)C)C(=O)N[C@@H](CO)[C@H](O)[C@@H]1C[C@@H]1C(=O)N1CCCC1	-4%	5%	7%	3%	?	·
CC(=O)c1ccc(NC(=O)/C(Cl)=C/c2ccccc2)cc1	1%	8.2µM*	-5%	3%	?	2%
